High-throughput results as filed in PubChem.
A549 tox: counter-screen for Nrf2 inhibitors: cytotoxicity in A549 cells; A549 ARE-Fluc cells, CellTiter-Fluor viability, 18-24 h; Potency, µM (doses to about 46 µM), actives largely listed as inhibitors; actives 0.16% (n = 390,000); AID 504648
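A549 ARE_Fluc cells in 5% FBS OPTI-MEM were exposed to compounds in concentration-response for 18-24 h at 37 deg C. Viability was read by CellTiter-Fluor fluorescence (Ex 405/Em 525) after 30 min, before the luciferase read.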
ATXN2 expr inh: inhibitors of ATXN2 expression; HEK-293 ATXN2-luciferase reporter, luminescence, 24 h; Potency, µM (top dose mostly 57 µM), most hits filed as inhibitors; actives 0.72% (n = 360,000); AID 1745845; note: nearly all actives have a fitted effect of over 55% in size
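qHTS (up to 57 uM final) was run with 24 h compound exposure of reporter cells at 37 °C. Each well was multiplexed: SteadyGlo luminescence measured ATXN2-luciferase expression after a fluorogenic Gly-Phe-AFC viability readout (25 uM final).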
TGFb SMAD3 inh: TGF-b pathway inhibition. HepG2 CAGA-GFP TGF-b/SMAD3 reporter, GFP fluorescence, 18 h; TGF-beta stimulated, 500 pg/mL final. Potency, µM (highest dose often 46.1 µM), most hits filed as inhibitors. actives 1.2% (n = 410,000); note: nearly all actives have a fitted effect of over 65% in size
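Cell-based qHTS in HEPG2 carrying a CAGA-GFP Smad reporter; compounds added before 500 pg/mL final TGF-beta, 18 h incubation at 37 degrees C, GFP fluorescence quantified per cell by imaging cytometry.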
S2 tox: reduces viability in counter-screen for ATXN expression inhibitors. S2 cells (HEK-293 line with an ATXN2-luciferase reporter) viability, CellTiter-Fluor protease fluorescence, 24 h. Potency, µM (titrated, usually from 56.7 µM), actives largely listed as cytotoxic. actives 0.49% (n = 400,000); note: nearly all actives have a fitted effect of over 40% in size
HepG2 viability: HepG2 cytotoxicity, counter-screen for TGF-b inhibitors. HepG2 CAGA-GFP viability, ATP luminescence, 18 h. Potency, µM (highest dose often 46.1 µM), usual class: cytotoxic. actives 0.76% (n = 410,000). AID 588856
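HepG2 CAGA-GFP cells (1000/well, DMEM with 1% FBS) received compound, then TGF-beta at 500 pg/mL final, and were incubated 18 hours at 37 degrees C. Viability was read by CellTiter-Glo luminescence. Media-only wells were set as complete cell-killing and DMSO as no toxicity.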
Nrf2 block: Nrf2 pathway inhibition. actives 2.1% (n = 360,000). AID 504444. A549 ARE-Fluc reporter, luciferase luminescence, 18-24 h. Potency, µM (top dose mostly 46 µM), most hits filed as inhibitors; note: nearly all actives have a fitted effect of over 60% in size
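Concentration-response testing used A549 ARE_Fluc cells at 5000 cells/well. Following an 18-24 h compound incubation, viability was read by fluorescence (Ex 405/Em 525) and luciferase output by luminescence.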
Each line names hits and unclear results; the compound was inactive in the other large screens; ! = not active in a repeat. Rows were chosen to be rich in hits. Some 3.8% of all compounds tested hit in one or more screens of this group. Calls come from the whole dose curve; as a rule, active = well fitted curve in the direction sought with a large enough effect; inconclusive = small, poorly fitted or top-dose-only effect, or another doubt; inactive = no such curve, though single readings can be large; an effect the other way counts as inactive or inconclusive.

Fc1ccc(NC(=S)N2CCN(c3ncccn3)CC2)cc1	none
CN1CC(c2ccccc2)C2(SC(=S)N(Cc3ccco3)C2=O)C12C(=O)Nc1ccccc12 (centres undefined)	A549 tox inconclusive, ATXN2 expr inh inconclusive, TGFb SMAD3 inh inconclusive, S2 tox inconclusive, Nrf2 block 12µM
COc1ccc(CN(C(=O)CSc2nnc(-c3c[nH]c4ccccc34)o2)c2ccc(F)cc2)cc1OC	A549 tox inconclusive, ATXN2 expr inh inconclusive, S2 tox inconclusive, Nrf2 block 12µM
CC(=O)Nc1ccc(S(=O)(=O)N2CCC(c3nnc(-c4ccc(C)cc4)o3)CC2)cc1	ATXN2 expr inh 20µM!, TGFb SMAD3 inh inconclusive, S2 tox 17.8µM, Nrf2 block inconclusive
Cc1ccc(SC(=O)c2c(C)noc2-c2cc(C)on2)cc1	TGFb SMAD3 inh 17.8µM
CS(=O)(=O)Nc1cccc(C2=NN(C(=O)c3ccccc3)C(c3cccs3)C2)c1 (centres undefined)	Nrf2 block inconclusive
COc1ccc(C(O)c2nccc3cc(OC)c(OC)cc23)cc1OC (centres undefined)	Nrf2 block 21µM
COc1cccc(-c2csc(N3CCN(C(=O)Nc4ccc(Cl)cc4)CC3)n2)c1	A549 tox inconclusive, TGFb SMAD3 inh inconclusive, S2 tox inconclusive, Nrf2 block 15µM (no result: ATXN2 expr inh)
O=C(Nc1nc2cc3c(cc2s1)OCCO3)c1cccc(N2C(=O)CCC2=O)c1	TGFb SMAD3 inh inconclusive, S2 tox inconclusive
CCCCCOC(=O)c1ccc(OC(=O)c2sc3ncn(Cc4cccc(F)c4)c(=O)c3c2C)cc1	none (no result: Nrf2 block)
COc1ccc(/C=N/Nc2cc(N3CCCC3)nc(N3CCCC3)n2)cc1	A549 tox inconclusive, ATXN2 expr inh 14µM, TGFb SMAD3 inh inconclusive, S2 tox 28µM
C[C@H](CO)N1C[C@H](C)[C@@H](CN(C)C(=O)c2ccc3ccn(C)c3c2)OCc2cn(nn2)CCCC1=O	none (no result: A549 tox, Nrf2 block)
O=C(Nc1cccc(Cl)c1)N1CCN2C(=O)c3ccccc3C12c1ccccc1 (centres undefined)	A549 tox inconclusive, TGFb SMAD3 inh inconclusive, S2 tox inconclusive, Nrf2 block 20.6µM
COc1ccc(CNc2nc(NCc3ccc(OC)c(OC)c3)n(C(=O)c3cccs3)n2)cc1OC	Nrf2 block inconclusive
CC(C)CN(CCNC(=O)c1cc(-c2ccc(Cl)s2)nc2ccccc12)CC(C)C	none
O=C(C[C@@H]1C/C=C/CC[C@H](Cc2ccc(F)cc2)C(=O)OC[C@@H](Cc2ccccc2)NC1=O)N[C@H](CO)Cc1ccccc1	A549 tox inconclusive, ATXN2 expr inh 11µM, TGFb SMAD3 inh inconclusive, S2 tox 13µM
O=C(COc1ccccc1)N1CCN(c2nnc(-c3ccccc3)c3ccccc23)CC1	A549 tox inconclusive, Nrf2 block 20.6µM
CCc1ccc(-c2nc(CSCC(=O)N3CCN(c4ncccn4)CC3)c(C)o2)cc1	ATXN2 expr inh inconclusive, TGFb SMAD3 inh inconclusive, Nrf2 block 20.6µM
Cc1cnc2ccccc2c1/C=C/c1ccc(N(C)C)cc1	none (no result: A549 tox, ATXN2 expr inh, S2 tox, Nrf2 block)
Cc1ccc(S/C=C\C(=O)c2ccccc2)cc1	ATXN2 expr inh inconclusive, TGFb SMAD3 inh inconclusive, S2 tox 22µM
Cc1scc(C(=O)N/N=C/c2ccc(Cl)s2)c1C	Nrf2 block inconclusive
COCCC1CCCCN1Cc1nc(N2CCCCC2)c2cc(OC)c(OC)cc2n1 (centres undefined)	none (no result: A549 tox, ATXN2 expr inh, TGFb SMAD3 inh, HepG2 viability, Nrf2 block)
Cc1[nH]n(-c2ccccc2)c(=O)c1N=Nc1cccc(C(=O)O)c1	ATXN2 expr inh inconclusive, Nrf2 block inconclusive
Cc1ccc(S(=O)(=O)N2CCCCC2)cc1NC(=O)CSc1nncn1-c1ccccc1	Nrf2 block 18.4µM
Cc1ccc(NC(=O)COc2ccc(-c3nnco3)cc2)cc1S(=O)(=O)N1CCOCC1	Nrf2 block 23µM
O=C(Nc1ccc(Cl)c(Cl)c1)Nc1nccs1	TGFb SMAD3 inh inconclusive, S2 tox inconclusive, HepG2 viability 11.2µM, Nrf2 block inconclusive (no result: ATXN2 expr inh)
COc1ccc(-n2c(=O)c3c4c(sc3n(Cc3ccc(C)cc3C)c2=O)CCC4)c(OC)c1	A549 tox inconclusive, HepG2 viability 5.62µM
O=C1c2ccccc2C(=O)N1c1nc(-c2ccc(F)cc2)cs1	none (no result: A549 tox, ATXN2 expr inh, S2 tox, Nrf2 block)
N=c1c2c(-c3ccccc3)c(-c3ccccc3)n(Cc3ccco3)c2ncn1CCCO	A549 tox inconclusive, TGFb SMAD3 inh 25µM, HepG2 viability 18µM, Nrf2 block inconclusive
O=C(CCc1nc(-c2cccs2)no1)Nc1ccccc1[N+](=O)[O-]	none
CC1CCCCC1NC(=O)C1CCN(S(=O)(=O)c2cccc3nonc23)CC1 (centres undefined)	none
OCCNc1c2ccccc2nc2c(F)c(F)c(F)c(F)c12	ATXN2 expr inh 7.5µM (no result: S2 tox)
COc1cccc(-c2csc(N3CCN(CC(=O)NNC(=O)c4ccc(Cl)cc4)CC3)n2)c1	A549 tox inconclusive, TGFb SMAD3 inh inconclusive, Nrf2 block inconclusive
CCOC(=O)c1c(C)oc2nc(C)nc(NCCCN3CCN(c4cccc(C)c4)C(C)C3)c12 (centres undefined)	none
COc1cc(OC)cc(C(=O)N2CCCC(n3cc(C(=O)NCC(C)C)nn3)C2)c1 (centres undefined)	none (no result: A549 tox, ATXN2 expr inh, TGFb SMAD3 inh, HepG2 viability, Nrf2 block)
CC(OC(=O)C1=COCCO1)C(=O)Nc1ccccc1C#N (centres undefined)	none
Cc1cc(C)c[n+](C2=C([O-])c3ccccc3C(=O)/C2=N\S(=O)(=O)c2cccs2)c1	A549 tox inconclusive, TGFb SMAD3 inh inconclusive, Nrf2 block 21µM
Cc1c(CN(C)C)c2c(n1Cc1ccccc1)C(=O)c1ccc(Br)cc1-2	A549 tox inconclusive, ATXN2 expr inh inconclusive, TGFb SMAD3 inh inconclusive, S2 tox inconclusive, HepG2 viability 17.8µM
COc1cc(OC)nc(Nc2nc(C(N)Cc3ccc(Cl)cc3)cs2)n1 (centres undefined)	ATXN2 expr inh 32µM, TGFb SMAD3 inh inconclusive, HepG2 viability 11µM (no result: A549 tox, S2 tox, Nrf2 block)
COc1ccc(OC)c(-c2cc(C(=O)Nc3cc(C)n(Cc4ccc(Cl)cc4)n3)no2)c1	S2 tox inconclusive (no result: Nrf2 block)
Nc1ccn([C@@H]2O[C@H](CO)[C@@H](O)[C@@H]2O)c(=O)n1	ATXN2 expr inh inconclusive, Nrf2 block inconclusive
CCOc1ccc(NCc2cc3cc(OC)ccc3[nH]c2=O)cc1	Nrf2 block 26µM
O=C(NCc1ccc(Cl)cc1)c1cccnc1	none
O=C(c1ccc2ncsc2c1)N1CCN(c2nc3ccccc3s2)CC1	ATXN2 expr inh inconclusive, Nrf2 block 18.4µM
Cc1ccc(-c2n[nH]c3c2C(c2cccs2)N(c2ccc(Cl)cc2)C3=O)cc1 (centres undefined)	A549 tox inconclusive, ATXN2 expr inh inconclusive, TGFb SMAD3 inh 11µM, S2 tox inconclusive, HepG2 viability 13µM
Cc1cc(C)c2ccccc2n1	none (no result: A549 tox, ATXN2 expr inh, S2 tox, Nrf2 block)
